# Source: ChEMBL document CHEMBL3433997, “St. Jude Leishmania screening dataset” (2016)
# Key:
# Assay type in all cases: functional
# [1] = biological target: Solute carrier family 2, facilitated glucose transporter member 1 (Homo sapiens) (UniProt P11166); assay: ST_JUDE_LEISH: Cytotoxicity at 2uM final concentration against transgenic Leishmania Mexicana promastigotes LmGLUT1 that are glucose transport deficient and complemented with the human glucose transporter GLUT1. Activity is measured by DNA content using SYBR green in vitro
# [2] = biological target: Hexose transporter 1 (Plasmodium falciparum) (UniProt O97467); assay: ST_JUDE_LEISH: Cytotoxicity at 2uM final concentration against transgenic Leishmania Mexicana promastigotes LmPfHT that are glucose transport deficient and complemented with the Plasmodium falciparum hexose transporter. Activity is measured by DNA content using SYBR green in vitro
# [3] = biological target: Glucose transporter (Leishmania mexicana) (UniProt O61059); assay: ST_JUDE_LEISH: Cytotoxicity at 2uM final concentration against transgenic Leishmania Mexicana promastigotes LmGT2 that are glucose transport deficient and complemented with the L. Mexicana glucose transporter 2. Activity is measured by DNA content using SYBR green in vitro
# Solute carrier family 2, facilitated glucose transporter member 1 (Homo sapiens), sequence (P11166 whole entry): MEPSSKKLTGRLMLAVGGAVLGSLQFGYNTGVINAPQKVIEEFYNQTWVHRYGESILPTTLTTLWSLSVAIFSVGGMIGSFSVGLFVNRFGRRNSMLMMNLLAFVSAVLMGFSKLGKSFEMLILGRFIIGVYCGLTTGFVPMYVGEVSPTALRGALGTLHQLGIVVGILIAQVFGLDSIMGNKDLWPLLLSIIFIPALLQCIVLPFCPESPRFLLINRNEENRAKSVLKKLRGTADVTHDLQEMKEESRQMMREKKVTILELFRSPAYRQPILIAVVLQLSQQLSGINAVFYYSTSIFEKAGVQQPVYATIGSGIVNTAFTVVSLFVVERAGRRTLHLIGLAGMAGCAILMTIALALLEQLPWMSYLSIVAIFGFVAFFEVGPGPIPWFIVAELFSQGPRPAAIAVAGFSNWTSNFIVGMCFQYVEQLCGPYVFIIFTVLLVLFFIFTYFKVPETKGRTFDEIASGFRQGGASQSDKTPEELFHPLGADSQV
Compound,inhibition [1],inhibition [2],inhibition [3]
CN(CCc1ccccc1)c1ncc(-c2ccccc2CNCc2ccccc2O)cn1,0.08%,-1.17%,2.23%
COc1ccc(NC(=O)c2cn(-c3ccc(C(C)(C)C)cc3)nc2C)cc1N1CCN(C)CC1,1.31%,0.2%,1.64%
O=C(Cn1c(CCc2cccc(F)c2F)nc(=O)c2ccccc21)N(CCCN1CCCCC1)Cc1ccc(-c2ccc(C(F)(F)F)cc2)cc1,2.28%,3.25%,1.99%
Cc1cc(N/N=C/c2ccccc2[N+](=O)[O-])c2cc(F)ccc2n1,2.14%,1.95%,0.94%
CCC(C)CN1CCN(c2cc(NC(=O)c3cccs3)ccn2)C(C)C1 (stereo not drawn),-1.02%,2.3%,1.68%
Cc1[nH]c(C)c(-c2ccc(OCc3cc(C(F)(F)F)cc(C(F)(F)F)c3)nc2)c(=O)c1Br,10.1%,10.2%,2.99%
Nc1ncc(-c2ccc(Cl)c(Cl)c2)c(N)n1,0.86%,1.64%,0.31%
COc1ccc(N(C)Cc2cnc3nc(N)nc(N)c3n2)cc1,1.5%,1.84%,2.61%
NCC1CCCN1Cc1cccc(-c2ccc(-c3nc4cc(C(F)(F)F)ccc4[nH]3)s2)c1 (stereo not drawn),1.28%,0.87%,0.38%
C=CCC(C(=O)Nc1ccnc2ccc(OC)cc12)C1CCN(CCCCCCC)CC1 (stereo not drawn),1.74%,1.29%,0.87%
Nc1nc(Nc2ccc(Cl)cc2)nc2ccccc12,14%,12.4%,6.83%
CC(CN1CCN(C)CC1)C(=O)Nc1ccc(-c2csc(-c3nc4ccccc4[nH]3)c2)cc1 (stereo not drawn),4.03%,5.18%,5.51%
O=C(c1cc(-c2ccccc2O)on1)N1CCN(C(c2ccccc2)c2ccccc2)CC1,-0.36%,-0.36%,0.34%
CN(CCCCNC(=O)c1ccc(-c2ccccc2)cc1)C1CCc2c(O)cccc2C1 (stereo not drawn),2.79%,2.13%,1.18%
CN(CCCNc1ccc(C(=O)Nc2ccc(C(F)(F)F)cc2)cc1[N+](=O)[O-])Cc1ccccc1,1.17%,-0.19%,-3.45%
CCOc1cc(C)ccc1C1CCN(CCCCNC(=O)c2nc(-c3ccc(C(F)(F)F)cc3)[nH]c2C)CC1,1.65%,0.72%,-0.05%
CCCCCOc1c(CCC)cc(Cc2cnc(N)nc2N)cc1CCC,14.7%,12.3%,4.12%
Cc1cc(=O)c(C2CCC(c3ccc(Cl)cc3)CC2)c(C)[nH]1 (stereo not drawn),2.3%,2.51%,2.37%
CCOC(=O)c1ccc(NC(=O)Nc2ccc(-c3ccc(-c4nc5cc(C(F)(F)F)ccc5[nH]4)cc3)cc2)cc1,-1.59%,-0.19%,1.54%
FC(F)(F)c1ccc2[nH]c(-c3cccc(-c4ccc(CNCc5ccccc5)cc4)c3)nc2c1,-0.08%,-1.13%,-0.47%
CCN(CC)CCCN(CCCN(CC)CC)c1cc(C)nc(Nc2ccc(Cl)cc2)n1,2.61%,0.88%,0.26%
COc1cc(C)nc2ccc(NC(=O)Nc3cccc4ccccc34)cc12,3.38%,5.33%,3.45%
Cc1cc(C(F)(F)F)cc(-n2ncc(-c3ccc(C(=O)NCCNCc4ccccc4)cc3)c2N)n1,0.77%,1.46%,-0.24%
O=S(=O)(Nc1ccc(CCN2CCC(N3CCCCC3)CC2)cc1)c1ccccc1C(F)(F)F,13.5%,13.4%,11.3%

Compound,inhibition [1],inhibition [2],inhibition [3]
CN1CCC[C@H]1COc1ccc(CN2CC[C@H](NC(=O)c3ccc(Cl)c(Cl)c3)C2)cc1Br,2.61%,2.26%,1.89%
O=C(C=Cc1ccc(Cl)c(Cl)c1)NCCCCCN1CCC(CCCNS(=O)(=O)c2ccc(F)cc2)CC1,1.12%,-1.5%,-0.43%
CCCCN(CCCC)CCCN(CCCN(CCCC)CCCC)c1cc(C)nc(Nc2ccc(Br)cc2)n1,-1.21%,-0.35%,-1.15%
CCCN1CCC(c2c[nH]c3ccc(NC(=O)Nc4cccc(Cl)c4Cl)cc23)CC1,3.84%,2.45%,4.47%
N=C(N)NCCN(Cc1ccccc1)c1ccc(Cl)cc1,1.36%,-0.96%,1.25%
COc1ccc(NC(=O)Nc2ccc(C)c(-c3ccc(C(=O)Nc4ccncc4)cc3)c2)cc1,1.53%,1.45%,0.71%
Cc1cc(N2Cc3ccccc3C2)nc(Nc2cccc(C#N)c2)n1,4.07%,4.04%,2.59%
OC(CNCc1cccc(Oc2ccc(Cl)cc2)c1)c1cccc(C(F)(F)F)c1 (stereo not drawn),1.7%,1.81%,-0.71%
NCCCOc1cnc(-c2ccccc2)c2nc(-c3nonc3N)n(CCc3ccccc3)c12,4.6%,2%,1.33%
Cc1c(C)c2c(c(C)c1O)CCC(C)(CCC(=O)O)O2 (stereo not drawn),0.86%,2.15%,1.82%
COc1ccc(-c2cc(C(=O)N3CCc4ccccc43)c3ccccc3n2)cc1OC,-0.76%,1.24%,-0.93%
CN(C)c1ccc2nc(N)nc(N)c2c1Cl,3.29%,3.16%,3.5%
CC(C)CC(C)NC(=O)C1Cc2c([nH]c3cc(Cl)ccc23)C2(CCN(CCc3ccccc3)CC2)N1 (stereo not drawn),6.97%,7.27%,4.34%
CC(C)CC(NC(=O)c1cc2ccccc2s1)C(=O)N1CCCCCC1c1ccc(C(C)(C)C)cc1 (stereo not drawn),-2.77%,-0.83%,-0.81%
Clc1ccc(C=NN=c2cc[nH]c3ccccc23)cc1,9.89%,8.46%,6.25%
Cc1ccc(-c2cnc(N)c3cc(-c4ccnc(N)n4)ccc23)cc1,-0.17%,-2.15%,-1.88%
O=C(Nc1ccccc1)Nc1cccc(-c2cc(CNCCc3ccccc3)sc2-c2ccncc2)c1,-0.01%,-0.54%,4.67%
Cc1ccc2[nH]ncc2c1N(CC1CCCCC1)c1ccnc(Nc2ccc(OCC(O)CN3CC=CCC3)cc2)n1 (stereo not drawn),2.37%,3.33%,-0.59%
CC(C)OCCCNC(=O)c1nc(-c2cccc(C(F)(F)F)c2)sc1C(C)C,3.62%,4.03%,4.46%
c1ccc(CNc2nc(NCCc3c[nH]cn3)nc(NCc3cccc4ccccc34)n2)cc1,-1.52%,0.21%,-0.28%
COc1cc2nc(Nc3ccc4c(ccn4Cc4ccccc4)c3)nc(Nc3ccc4c(ccn4Cc4ccccc4)c3)c2cc1OC,1.55%,1.97%,3.43%
O=C(Oc1ccc(C2CNCCc3c2cc(OC(=O)c2ccc(O)cc2)c(OC(=O)c2ccc(O)cc2)c3Cl)cc1)c1ccc(O)cc1 (stereo not drawn),4.39%,5.32%,4.76%
O=C(NCc1ccc(F)cc1)Nc1ccc(-c2cccc(-c3nc4cc(C(F)(F)F)ccc4[nH]3)c2)cc1,3.93%,2.38%,-0.05%
O=C(NCc1cccc2ccccc12)[C@@H]1CCCN1C(=O)c1ccc(O)c(-c2ccc(Cl)c(Cl)c2)c1,3.99%,2.59%,1.99%

Compound,inhibition [1],inhibition [2],inhibition [3]
Cc1cc(Nc2ccc(C)c(Cl)c2)n2nc(C(F)(F)F)nc2n1,6.65%,2.47%,1.18%
COc1cc(C(F)(F)F)cc2[nH]c(CNCCCNc3nc4ccccc4[nH]3)cc12,4.4%,6.5%,5.01%
O=C(Nc1cccc(CN2CCN(C(=O)c3cccc(Cl)c3)CC2)c1)c1cccs1,5.62%,4.14%,2.57%
COC(=O)c1cccc(CNCc2cccc(-c3cccc(-c4nc5cccc(C)c5[nH]4)c3)c2)c1,9.22%,8.21%,6.67%
COc1ccc(-c2ccc(NC(=O)c3cccc(C#N)c3)cc2)cc1CN1CCN(C)CC1,4.33%,6.51%,1.6%
Cc1cccc2nc(-c3ccc(-c4ccc(CNCC5CCCO5)cc4)cc3)[nH]c12 (stereo not drawn),16.3%,14.9%,6.42%
COc1ccc(C(=O)NCCCCN2CCC(c3ccc4c(c3OC)CCCC4)CC2)cc1-c1ccc(C(F)(F)F)cc1,-1.89%,0.84%,-1.69%
COc1ccc(Cl)cc1N1CCN(CCCNC(=O)c2ccc(-c3nc4cc(Cl)c(C)cc4[nH]3)c(F)c2)CC1,1.96%,0.19%,0.07%
Fc1ccc2[nH]c(-c3cccc(-c4ccc(CN5CCC(CCN6CCCCC6)CC5)cc4)c3)nc2c1,-0.64%,4.58%,10.4%
CC1(C)N=C(N)N=C(N)N1c1cccc(Cl)c1,0.67%,-0.19%,2.95%
Cc1ccc(NC(=O)NC2CCN(CCCCCNC(=O)/C=C/c3ccc(Cl)c(Cl)c3)CC2)cc1,0.42%,1.16%,-5.98%
Cc1cccc2nc(-c3cccc(-c4ccc(NC(=O)CN5CCN(C)CC5)cc4)c3)[nH]c12,2.17%,3.31%,0.62%
N=C(N)Nc1nc(CCCCCCCCc2csc(NC(=N)N)n2)cs1,-1.03%,-0.76%,1.03%
O=[N+]([O-])c1cccc(CNC2CCN(Cc3ccc(-c4ccccc4)cc3)CC2)c1,1.94%,8.06%,2.9%
CCCCC(=O)NC(c1cccs1)c1cc(Cl)c2cccnc2c1O (stereo not drawn),8.63%,8.32%,5.17%
COc1cc(Nc2nccn3c(-c4ccsc4)cnc23)cc(OC)c1OC,7.63%,5.81%,4.31%
N#Cc1cncc(-c2nc3c(N4CCCC(N)C4)cccc3n2CCNCc2ccccc2)c1 (stereo not drawn),6.64%,5.11%,8.87%
Cc1[nH]c(C)c(-c2ccc(-c3cccc(Cl)c3)nc2)c(=O)c1Cl,0.79%,2.52%,1.48%
C=C1C(C(=O)OCC)=CN(CC)c2cc(O[C@@H]3CCN(C(=O)OC(C)(C)C)C3)ccc21,6.89%,5.44%,6.99%
Cc1nc(-c2ccc(-c3ccc(NC(=O)c4coc5ccc(N6CC(C)N(C)C(C)C6)cc45)cc3)c(C)c2)no1 (stereo not drawn),-0.52%,0.17%,3.28%
Cc1cc(OCCCN2CCCCC2)ccc1NC(=O)COc1ccc(Cl)cc1C(=O)c1cc(C#N)cc(C(F)(F)F)c1,4.63%,3.53%,0.43%
CC(C)Cn1cc(C2CCN(CCN3CCC(CNC(=O)c4ccc(-c5ccc(C#N)cc5)cc4)CC3)CC2)c2ccccc21,2.71%,5.31%,2.53%
COC(=O)c1cc(C(=O)CN(Cc2ccccc2)C(C)C)ccc1O,4.78%,5.9%,4.16%
